The inhibition is the drop in the measured response relative to a control, in per cent.

Our source for the inhibition values is PubChem BioAssay AID777 (Sanford-Burnham Center for Chemical Genomics, 2007).

About 19,000 (20%) of roughly 96,000 compounds were called active. A selection follows. A number with no mark means an inactive call.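 The calls were made as follows: active = blocking of liver enzyme CYP2C9 beyond about 50% at 5 µM (limit read from the data); inactive = the rest.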

Cytochrome P450 2C9 (Homo sapiens), sequence (P11712 whole entry, looked up): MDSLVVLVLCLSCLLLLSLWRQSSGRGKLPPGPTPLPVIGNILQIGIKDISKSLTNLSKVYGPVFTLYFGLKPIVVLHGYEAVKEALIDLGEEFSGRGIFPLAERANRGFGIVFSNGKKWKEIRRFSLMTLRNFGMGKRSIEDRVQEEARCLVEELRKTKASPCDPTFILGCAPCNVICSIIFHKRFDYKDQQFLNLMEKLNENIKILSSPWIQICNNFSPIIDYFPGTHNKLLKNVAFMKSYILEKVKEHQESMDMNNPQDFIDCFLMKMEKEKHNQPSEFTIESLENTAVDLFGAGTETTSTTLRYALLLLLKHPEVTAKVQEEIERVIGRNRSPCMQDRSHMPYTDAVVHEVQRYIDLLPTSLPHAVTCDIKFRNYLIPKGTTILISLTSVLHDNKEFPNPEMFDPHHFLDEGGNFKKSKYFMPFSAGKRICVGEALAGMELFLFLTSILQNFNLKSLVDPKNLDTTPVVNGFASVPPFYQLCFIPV

This experiment has as its target Cytochrome P450 2C9 (Homo sapiens) (UniProt P11712). The experiment is described as follows: blockers of cytochrome P450 2C9 activity – biochemical, luminescence, ADME assay, primary screen (AID 777). The note with it: CYP2C9 Supersomes, luciferin-H conversion, at 5 µM, active compounds read high.
For `Cc1cccc(OCc2nnc(SCc3nc4cc(C(F)(F)F)ccc4c(=O)[nH]3)o2)c1`, the inhibition is 33%. For `CCN1C(=O)/C(=C2\SC(N3CCCCC3)=NC2=O)c2ccccc21` the value was -20.1%; for `Cc1cc(C)c(S(=O)(=O)N2C=CC(C(F)(F)F)=NCC2)c(C)c1`, 13.2%. On to `CC(Oc1ccc(Cl)cc1)C(=O)OCC(=O)Nc1ncc(Cl)cc1Cl` (configuration not stated), for which the inhibition is -20.7%. For `Cc1cc2ncn(CCCCOc3ccccc3)c2cc1C` the value was 27.5%; for `Nc1cc(OC(=O)c2ccccc2Br)nn1S(=O)(=O)c1ccccc1`, 61.5% (active); for `CC(C)c1cc(C(=O)O)on1`, -15.7%. For `O=C(CN1CCSCC1)N/N=C/c1ccc(F)cc1` the value was 17.1%; for `Cc1cc(C)c(C)c(S(=O)(=O)Nc2ccc(O)cc2)c1C`, -16.6%; for `CCCOc1ccc2c3c(c(=O)oc2c1OCCC)CCC3`, -0.6%. `C=CCNC(=O)c1sc(SC)cc1-c1ccc(Cl)cc1`: the inhibition was 64% (active). For `Cc1ccc(CNC(=O)CCNC(=O)Cn2ccc3ccccc3c2=O)cc1` the value was -18.8%; for `CCc1nnc(NC(=O)c2nc3nccc(C)n3n2)s1`, 1.9%; for `CCOC(=O)c1ccc(NC(=O)CSc2ncccn2)cc1`, 34.5%. Under `O=C(Nc1nnc(SCc2ccc(Cl)cc2Cl)s1)C1COc2ccccc2O1` (configuration not stated) stands 67.2% (active). Under `Cc1nn(Cc2ccc(C(=O)N3N=C(C(F)F)CC3(O)C(F)F)cc2)c(C)c1[N+](=O)[O-]` (configuration not stated) stands 25.2%; under `CCCN1C(=O)C(NC(C)=O)c2cc(OC)ccc21` (configuration not stated), -5.4%. Regarding `CCOCCCN1C(=O)CN(C2CCCCC2)C(=O)C1c1ccc(OCC)c(OC)c1` (configuration not stated), the inhibition is 15.3%. On to `COc1ccc(OCC(=O)NCCc2ccc(S(N)(=O)=O)cc2)cc1`, for which the inhibition is 41.9%. Under `Cc1cc(NC(=O)COc2ccc(Cl)cc2Cl)n(CCC#N)n1` stands 16.2%; under `CC(C)=CC(=O)Nc1nnc(-c2ccc(F)cc2)s1`, 9%; under `O=C(CCN1c2ccccc2Sc2ccccc21)Nc1ccccc1`, 95.4% (active). Under `O=c1cc(CSc2ccc(Cl)cc2)nc(N2CCOCC2)[nH]1` stands 8.5%. Under `CCCCOC(=O)Cn1c(=O)n(CC(=O)OCCCC)c2cc(C)ccc21` stands 60.8% (active); under `COc1ccc(/C(O)=C2/C(=O)C(=O)N(CC3CCCO3)C2c2ccc(OC)c(OC)c2)cc1` (configuration not stated), 35.9%. For the compound `O=C(O)C1CCCN(S(=O)(=O)c2cccc3cccnc23)C1` (configuration not stated), the inhibition is -20.2%.

With `CC1Cc2cc(/C(O)=C3\C(=O)C(=O)N(CCN4CCOCC4)C3c3ccccc3F)ccc2O1` (configuration not stated), the inhibition is 0.8%. Under `CCn1c(SCC(=O)Nc2nc3ccc(OC)cc3s2)nnc1-c1ccoc1C` stands 68.2% (active). For `COc1ccc(NC(=O)CC2COc3ccccc3O2)c(OC)c1` (configuration not stated) the value was 5.9%; for `CC(=O)Nc1cc2ccc(OC(C)=O)cc2oc1=O`, -29.1%. For `Cc1csc(NC(=O)CN2CCCCCC2)n1` the value was 0.6%; for `Cc1onc(-c2c(Cl)cccc2Cl)c1C(=O)c1c[nH]c(C(=O)NC2CC2)c1`, 7.6%.

For the compound `CCOC(=O)CSc1nnc(CNC(=O)c2cccs2)n1-c1cc(OC)ccc1OC`, the inhibition is 31.7%. For `CCC(c1nnnn1Cc1ccco1)N(Cc1cc2cc(OC)ccc2[nH]c1=O)C1CCCCC1` (configuration not stated) the value was 58.2% (active); for `CCOC(=O)c1[nH]c2ccc(OC)cc2c1NC(=O)N1CCOCC1`, -9.2%; for `CCOC(=O)C1(S(=O)(=O)c2ccccc2)CCN(Cc2ccccc2)CC1`, 8.3%. For `C=CCC(NCCCO)c1cccc(OC)c1OC` (configuration not stated) the value was -26.1%; for `O=C(CCSc1ccccc1)NCCSc1ccccn1`, 41.7%; for `COc1ccc(N2CCN(C(=O)CCc3nc(-c4ccc(C)cc4)no3)CC2)cc1`, 51.2% (active).

On to `O=C1C(Cl)=C(N2CCOCC2)C(=O)N1c1ccccc1`, for which the inhibition is 5%. Under `CC(=O)N1CCN(C(=O)Nc2cccc(C(F)(F)F)c2)CC1` stands 4.5%; under `FC(F)(F)c1cc(C(F)(F)F)c2ccc(N3CCN(c4ccccc4)CC3)nc2n1`, -7.6%; under `C=CCN1C(=O)C(O)(CC(=O)c2ccc(Cl)cc2)c2ccccc21` (configuration not stated), 67.9% (active). For `Cc1c(-c2ccccc2)nc(N)c(C#N)c1-c1cccs1` the value was 29.3%.

On to `O=C(O)CN(Cc1ccco1)S(=O)(=O)c1ccccc1`, for which the inhibition is -2.7%. In the case of `CCOc1ccc(NC(=O)CN(C)CC(=O)Nc2cccc(Cl)c2C)cc1OCC`, the inhibition was 56.1% (active). For `CCCCNC(=O)CSc1nnc(-c2ccco2)n1C` the value was 44.2%. Under `Cc1nc(C)c(C(=O)Nc2cccc(C)c2C)o1` stands 1.2%; under `Nn1cnnc1N/N=C/c1cc([N+](=O)[O-])c(Cl)cc1Cl`, 16.5%. For `Cc1cccc(N2C(=O)C3C(c4ccccc4)OC4(C(=O)c5ccccc5C4=O)C3C2=O)c1` (configuration not stated) the value was -8.4%; for `Cc1csc(OCC(=O)Nc2ccc(C)c(C)c2)n1`, 4.4%.

Consider `CC1=CC(C)(C)Nc2ccc(OC(=O)C(Cc3ccccc3)N3C(=O)C4CCCCC4C3=O)cc21` (configuration not stated), for which the inhibition is 72.8% (active). For `CCOC(=O)N1CCN(Cc2nc(N)nc(Nc3ccc(C)cc3)n2)CC1` the value was 15.5%; for `Cc1nc(C)c(-c2csc(NCCc3ccccc3)n2)s1`, 39%. For `C=CCSC1=C(C#N)C(c2cc(Br)c(O)c(OC)c2)CC(=O)N1` (configuration not stated) the value was 39.1%. For `COc1ccc(CCN(Cc2cc3cccc(C)c3[nH]c2=O)C(=O)N2CCCC2)cc1OC` the value was 32.5%. As to `O=C(O)Cc1ccc(NC(=O)c2cccs2)cc1`, the inhibition was -6.9%. For `CN(C)/C=C/C(=O)c1ccccc1F`, the inhibition was 14.6%.

As for `Cc1cc(=O)oc2cc(NC(=O)C3CC(=O)N(Cc4ccccc4)C3)ccc12` (configuration not stated), the inhibition is 10.4%. Under `COc1ccc(-c2nc(CS(=O)CC(=O)N3CCc4ccccc4C3)c(C)o2)cc1` (configuration not stated) stands 40.4%; under `CCc1nc2oc3ccccc3c(=O)c2c(=O)n1Cc1ccc(OC)cc1`, 6.4%; under `Cc1ccc(C(=O)C[n+]2cc(-c3ccccc3)n3c2CCCCC3)cc1`, -11.7%. For `O=C(c1ccco1)N1CCN(C(=O)C2c3ccccc3Oc3ccccc32)CC1` the value was 58.3% (active). Under `N=c1ccn(CC(=O)NC(N)=O)c2ccccc12` stands -0.4%. Regarding `CSc1nnc2c(n1)OC(c1ccsc1)N(C(C)=O)c1ccccc1-2` (configuration not stated), the inhibition was 10%.

For `CSc1nc2ccccc2cc1/C=C(\C#N)c1ccc(Cl)cc1Cl`, the inhibition is 7.6%. Take `CC(=O)c1sc(NC(=O)c2cccc3ccccc23)nc1C`: the inhibition was -22.6%. Under `O=C(C1CCCO1)N(Cc1ccccc1)c1ccccc1` (configuration not stated) stands -4%. Under `CC1CC(c2ccccc2)n2nc(NC(=O)c3cccs3)nc2N1` (configuration not stated) stands 0.9%; under `COc1ccc(C(CNC(=O)c2cccnc2SC)N2CCOCC2)cc1` (configuration not stated), 6.9%. For `CCOC(=O)Cc1csc(NC(=O)CN(C)S(=O)(=O)c2ccc3c(c2)CCC(=O)N3)n1` the value was 65.5% (active); for `CCOc1ccccc1NC(=O)CCc1ccc(C)o1`, -185%.

`CC(C)C(C)NC(=O)COc1ncnc2ccccc12` (configuration not stated): the inhibition was 14.1%. Under `COc1ccc(O)c(C(=O)c2cnc3onc(C(C)C)c3c2)c1` stands 96.6% (active); under `CCCC(=O)N1CCc2[nH]c3ccccc3c2C1`, 8.3%; under `CCOC(=O)c1nnn(-c2nonc2-n2cccc2)c1CN1CCC(C(=O)OCC)CC1`, 94.8% (active). Turning to `CN(C)CC(O)COc1ccc(C(C)(C)c2ccc(OCC(O)CN(C)C)cc2)cc1` (configuration not stated), the inhibition was -6.4%. Consider `COC(=O)c1ccccc1NC(=O)CN(Cc1ccccc1)S(C)(=O)=O`, for which the inhibition is 27.6%. `CCNC(=O)CCc1nc(-c2ccc(C(C)(C)C)cc2)no1`: the inhibition was -11.4%. For `Cc1ccc(C(=O)CSc2nc3ccccc3c(=O)n2N)o1` the value was 34.2%; for `NS(=O)(=O)c1ccc(NS(=O)(=O)/C=C/c2ccccc2)cc1`, 47.3%; for `c1ccc(-c2cc(-c3nnc4sc(-c5ccccn5)nn34)[nH]n2)cc1`, -2.3%. For `COc1ccc(C(=O)N2CCc3cc(OC)c(OC)cc3C2c2cccc([N+](=O)[O-])c2)cc1` (configuration not stated) the value was 64.4% (active); for `COc1ccc(-c2[nH]nc3c2C(c2ccncc2)C(C#N)=C(N)O3)cc1` (configuration not stated), -13%; for `Cc1ccc(CNC(=O)C2CCCN(S(C)(=O)=O)C2)cc1` (configuration not stated), -3.4%. For `Cc1cc2c(c(=O)n1Cc1ccco1)C(c1ccccc1)C(C#N)=C(N)O2` (configuration not stated) the value was 1.2%; for `CCN(CC)CCN1C(=O)C(=O)/C(=C(/O)c2ccccc2)C1c1ccccc1F` (configuration not stated), -5.9%. For the compound `Cn1c(SCC(=O)Nc2cccc(O)c2)nnc1-c1ccc(S(=O)(=O)N2CCOCC2)cc1`, the inhibition is 7.5%. For `Cc1ccc(S(=O)(=O)N2CCC(C(=O)N[C@@H](C)C(=O)NCc3ccccc3)CC2)cc1` the value was -9.2%; for `COC(=O)[C@@H](NC(=O)Nc1cc(Cl)ccc1C)C(C)C`, 10%; for `COc1ccc(CN2CC(C(=O)NCCN3CCN(c4ccccc4F)CC3)CC2=O)cc1` (configuration not stated), -10.3%. Under `COc1ccccc1N1CCN(C(=O)c2cc3c(-c4ccc(Cl)cc4)nn(C)c3s2)CC1` stands 97.6% (active). On to `CCn1c(CSc2ncccn2)nnc1SCC(=O)N1c2ccccc2CC1C` (configuration not stated), for which the inhibition is -1.7%. Under `Cc1ccc(-c2csc3nnc(SCC(=O)NCc4ccco4)n23)cc1` stands 40.9%. Under `CC(=O)C1=C(O)C(=O)N(c2ccc(S(N)(=O)=O)cc2)C1c1ccccc1F` (configuration not stated) stands 62.8% (active); under `COc1cc(OC)c(C(=O)Nc2ccc(N(C)C)cc2)cc1OC`, 33.3%.

As for `Cc1cccc(N2CCN(C(=O)CN(C)S(=O)(=O)c3ccc4c(c3)CCC(=O)N4)CC2)c1C`, the inhibition is 51% (active). Turning to `COc1ccccc1Cc1nc(-c2ccc(C)cc2)no1`, the inhibition was 7.1%.

As to `C=CCNC(=O)c1cc2nc(C3CC3)cc(C(F)F)n2n1`, the inhibition is 40%. As for `CCOC(=O)c1c(C)[nH]c(C)c1C(=O)CSc1nc(N)cc(N)n1`, the inhibition was -35.6%. Under `CCCCCN(C(=O)NC(=O)Nc1ccccc1OC)S(C)(=O)=O` stands 68.3% (active); under `CCOC(=O)c1cc2occc2n1CC(=O)NC1CCC(C)CC1` (configuration not stated), 22%.
